# Compound activity as filed in PubChem BioAssay.
# This is a sample that favours compounds with a hit; in the whole collection about 2.4% have one here.
# M1 ag: human M1 muscarinic receptor agonism; AID 588814; hit rate 0.33% among 360,000; CHO-K1 hM1, Fluo-8 calcium fluorescence, agonist mode; 0% DMSO, 100% acetylcholine EC100; P11229; activation, % at 3 µM;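 active = activation above the run's mean compound activation plus 3 SD, cut at about 16% in these data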;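 note: peak over basal fluorescence ratio within a 140 s kinetic read after compound addition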
# Target sequence (P11229 whole entry, looked up): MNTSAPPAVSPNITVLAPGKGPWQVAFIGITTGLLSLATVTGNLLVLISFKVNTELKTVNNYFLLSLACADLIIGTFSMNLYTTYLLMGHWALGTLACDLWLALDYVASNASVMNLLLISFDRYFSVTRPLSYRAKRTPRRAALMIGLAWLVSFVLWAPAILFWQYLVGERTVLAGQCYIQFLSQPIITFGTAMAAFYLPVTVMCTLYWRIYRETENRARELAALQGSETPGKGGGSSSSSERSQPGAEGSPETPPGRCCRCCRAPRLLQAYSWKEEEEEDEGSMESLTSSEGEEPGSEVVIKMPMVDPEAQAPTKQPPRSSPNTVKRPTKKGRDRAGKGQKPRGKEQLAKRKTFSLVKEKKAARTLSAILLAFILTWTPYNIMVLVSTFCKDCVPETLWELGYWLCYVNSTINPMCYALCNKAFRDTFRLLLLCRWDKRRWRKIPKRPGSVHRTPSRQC
# CHRM1 antagonist: antagonists of human M1 muscarinic receptor. P11229. CHO-K1 hM1, Fluo-8 calcium fluorescence, ACh EC80 antagonist. inhibition, % at 3 µM. hit rate 1.3% among 360,000;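 active = percent inhibition above its own plate's cutoff, namely the mean of that plate's compound wells plus 3 SD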;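 note: peak over basal fluorescence ratio during 140 s after agonist addition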
# CHO-K1 Ca antag: M1 antagonist counterscreen hit in parental CHO-K1 cells | ATP-induced calcium, Fluo-8 fluorescence | inhibition, % at 3 µM | hit rate 0.6% among 360,000 | AID 602250;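 active = inhibition above a per-plate cutoff, the plate's mean sample inhibition plus 3 SD, cut at about 24% in these data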
# CHRM1 PAM: positive allosteric modulators of human M1 muscarinic receptor; P11229; CHO-K1 hM1, Fluo-8 calcium fluorescence, ACh EC20; 0% = ACh EC20, 100% = maximal ACh; activation, % at 3 µM; hit rate 0.088% among 360,000; in the data active = activation above about 19%, passing the limit was not always enough
# M1 ag parental: counter-screen for M1 agonists: effect in parental CHO-K1 cells; hit rate 0.48% among 360,000; Fluo-8 calcium fluorescence; scaled to maximal ATP response, vehicle zero; AID 602248; activation, % at 3 µM; in the data active = activation above about 15%;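 note: untransfected CHO-K1 host cells lacking M1 receptor as counterscreen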
# CHO-K1 Ca PAM: nonselective activator or artifact in parental CHO-K1 calcium assay | ATP EC20, Fluo-8 calcium fluorescence; 0% at ATP EC20, 100% at ATP max | activation, % at 3 µM | hit rate 0.02% among 360,000 | AID 602247;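 active = activation above the run cutoff, the mean activation of all test compounds plus 3 SD, cut at about 40% in these data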;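 note: peak over basal fluorescence ratio in a 140 s read after ATP addition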
# Hits are given with their value; . = inactive; / = no result shown; ! = a repeat was not active.
SMILES,M1 ag,CHRM1 antagonist,CHO-K1 Ca antag,CHRM1 PAM,M1 ag parental,CHO-K1 Ca PAM
COc1cccc(C(=O)OC(C)CN2CCCC2)c1 (stereo not given),.,39,.,.,.,.
O=C(c1cccc(Cl)c1)N1CCN(Cc2ccc3c(c2)OCO3)CC1,.,.,.,.,.,.
Cc1cc(Cl)c(OCCOCCN2CCCC(C)C2)c(Br)c1 (stereo not given),.,62,.,.,.,.
COc1ccc(CNC(=O)[C@@H]2CC=C[C@@H]3CCN(Cc4ccc(Cl)c(Cl)c4)C(=O)[C@@H]32)cc1,.,.,.,.,.,.
C=CCOc1ccc(C(c2c(O)nc(SC)[nH]c2=O)c2c(O)nc(SC)[nH]c2=O)cc1,.,.,.,.,.,.
O=C(NC(=O)c1ccccc1)OCC1CCCN2CCCCC12 (stereo not given),.,.,.,.,.,.
COC(=O)CCC1(C(N)=O)CCC(=O)c2ccccc21 (stereo not given),.,.,.,.,.,.
Cn1nc(C(F)(F)F)c(-c2ccc(Br)cc2)c1NC(=O)Nc1ccc(F)cc1F,.,38,.,.,.,.
Cc1cc(N2CCN(C)CC2)ccc1NC(=O)c1cccc(S(=O)(=O)N2CCc3ccccc3C2)c1,.,79,.,.,.,.
COC(=O)CCC(=O)OC1(C)C(=O)C=C2C=C(C3CC3)N(c3ccccc3)C=C2C1=O (stereo not given),.,28,.,.,.,.
COc1ccccc1CNC(=O)c1ccccc1OCc1ccc(F)cc1,.,.,.,.,42.1,44.0
CC(C)Cn1c(=O)c(C(=O)Nc2ccncc2)c(O)c2ccccc21,.,98.8,.,.,.,.
O=C(Nc1ccccc1)Nc1ccc(F)c([N+](=O)[O-])c1,.,.,.,.,15.4,.
CCC1CCCCN1C(=O)CCCOc1ccccc1 (stereo not given),.,.,.,.,.,.
COCCCNC(=O)C[C@@H]1C[C@@]2(C(=O)OC)CCCCC=C2N(Cc2ccco2)C1=O,/,/,.,/,.,.
COC(=O)C[C@H]1C[C@H]2c3cc(NC(=O)NC4CCCC4)ccc3O[C@H]2[C@@H](CO)O1,.,.,.,.,.,.
Cc1ccc2sc(N3CCN(CCNC(=O)c4ccco4)CC3)nc2c1C,.,.,.,.,20,.
O=c1cc(NS(=O)(=O)c2ccccc2)nc(SCc2c(Cl)cccc2Cl)[nH]1,.,.,.,.,.,.
CCOc1ccc(NC(=S)N(CCCN2CCCC2)Cc2cccn2Cc2ccc(Cl)cc2)cc1,.,.,.,.,.,.
O=C(O)Cc1ccc2c(c1)N(S(=O)(=O)c1cccs1)CC(C(=O)O)O2 (stereo not given),.,.,.,.,.,.
C=C(C)COc1ccc2oc(C)c(C(=O)OCCOC)c2c1,.,.,.,.,.,.
OC(COc1cccc2ccccc12)CN1CCN(c2cccc(Cl)c2)CC1 (stereo not given),.,.,.,.,21.2,.
O=C(c1ccc(Cl)c(S(=O)(=O)NCc2cccnc2)c1)N1CCCC1,.,.,.,.,.,.
NCC(c1ccc(Cl)cc1Cl)c1c[nH]c2ccccc12 (stereo not given),.,.,25,.,15,.
Cc1ccc(C(=O)NC(C)c2ccc(S(N)(=O)=O)cc2)s1 (stereo not given),.,.,.,29,.,.
SMILES,M1 ag,CHRM1 antagonist,CHO-K1 Ca antag,CHRM1 PAM,M1 ag parental,CHO-K1 Ca PAM
CC[n+]1ccccc1/C=C1\Sc2ccc(C)cc2N1C,.,.,.,.,.,.
CNC(=O)COC(=O)C1CCN(S(=O)(=O)c2ccc3c(c2)OCCO3)CC1,.,.,.,.,.,.
Cc1c(C(=O)NCC2COc3ccccc3O2)oc2ccc(S(=O)(=O)N3CC(C)CC(C)C3)cc12 (stereo not given),.,.,.,.,.,.
CC(=O)Nc1ccc(S(=O)(=O)NNC(=O)c2cccc(Cl)c2)cc1,.,.,.,.,.,.
CN1CCc2c(c3ccccc3n2Cc2ccccc2)C1,.,65.9!,.,.,.,.
Cc1cc(/C=C\c2ccc3cc(N(C)C)ccc3[n+]2C)c(C)n1-c1ccccc1,26.1,90.0,34.7,.,20.4,.
CC(C)(O)C#Cc1ccc(CN2CCN(C3CCCCC3)C(CCO)C2)s1 (stereo not given),.,.,.,.,.,.
CCOC(=O)C1CCCN(C(=S)Nc2cccc(Cl)c2)C1 (stereo not given),74.0,62.4,.,.,.,.
COc1ccc(OC)c(S(=O)(=O)NCC(c2ccco2)N2CCc3ccccc32)c1 (stereo not given),.,.,.,24,.,.
CCCCCOc1ccc2oc(=O)c3c(c2c1)CCCN3C(=O)CN1CCCC(C(=O)OCC)C1 (stereo not given),.,35,.,.,.,.
CCOc1ccc(CN(C)CC(=O)Nc2cccc(S(=O)(=O)N(C)c3ccccc3)c2)cc1,.,.,.,.,17.7,.
COc1ccc(CCC(C)NC2C3CC4CC(C3)CC2C4)cc1 (stereo not given),.,99,.,.,.,.
Cc1cccc(C)c1OCC(=O)Nc1nnc(C2CCCO2)s1 (stereo not given),.,.,.,.,.,.
CCC1(c2ccc(F)cc2)NC(=O)N(CC(=O)N2c3ccccc3CC2C)C1=O (stereo not given),26.9,.,.,.,.,.
O=C1/C(=C\c2cc(Cl)c(O)c(Cl)c2)SC(=S)N1Cc1ccccc1,51.4,53.6,.,.,16.2,.
Cc1ccc(OCC(=O)NNC(=S)NC(=O)C2CC2)c(C)c1,.,.,.,.,.,.
Cn1ccnc1C1CCCCN1Cc1nc(Cc2cccc(C(F)(F)F)c2)no1 (stereo not given),.,54,.,.,.,.
COc1ccc(C(=O)CSc2nnc(Cn3cnc4ccccc43)o2)cc1,.,32,.,.,.,.
CC(C)C(C(=O)Nc1nccs1)c1ccc(Cl)cc1 (stereo not given),.,.,.,.,.,.
Cc1ccc2c(c1)/C(=N/OS(=O)(=O)c1ccccc1)CCS2,.,.,.,.,.,.
CCn1c(=O)c(C(=O)NNC(=O)c2ccccc2)c(O)c2ccccc21,.,.,.,.,19.1,.
Cc1noc(C)c1NC(=O)Nc1ccc2c(c1)C(=O)N([C@H](C)CO)C[C@H](C)[C@@H](CN(C)C(=O)NC1CCCCC1)O2,.,.,.,.,.,.
Cc1cccc(NC(=S)N(CCCN2CCCC2)Cc2cccn2Cc2ccc(Cl)cc2)c1,.,.,.,.,17,.
Nc1nc(-c2nc3ccccc3[nH]2)cs1,.,.,32,.,.,.
COCC1CCCN(C(=O)c2cc(COc3ccc4ncccc4c3)on2)C1 (stereo not given),.,35,25,.,.,.
Cc1cc(C)cc(NCc2cc3c(cc2[N+](=O)[O-])OCO3)c1,.,.,.,.,.,.
Cc1cnc(C(=O)Oc2c(C)ccc(C)c2C)cn1,.,.,.,.,.,.
